# Rows were chosen to be rich in hits. Some 4.3% of all compounds tested hit in one or more screens of this group.
# HIF-2a block: HIF-2a reporter inhibitors, primary screen, luminescence, 786-0 RCC cells | 786-0 RCC cells HIF-2a reporter, luciferase luminescence, overnight | inhibition, % at 18.8 µM | actives 0.72% (n = 360,000) | AID 624352, 2012;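 active means inhibition of the luminescence signal of 40% or more relative to plate controls, in a single-dose primary screen at 18.75 µM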
# CF NFkB inh: inhibitors of PAF-induced NF-kB signaling, primary screen, cell-based, GFP fluorescence, uHTS; KKLEB NF-kB-GFP reporter, GFP fluorescence overnight; inhibition, % at 5 µM; actives 0.86% (n = 360,000);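 active means at least 50% inhibition at 5 µM, scaled per plate between neutral and stimulator controls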;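 further: PAF is a Pseudomonas aeruginosa culture filtrate used as stimulus; plate controls were PAF-stimulated DMSO wells for no effect and unstimulated DMSO wells for full effect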
# KKLEB tox: cytotoxicity in KKLEB CF airway cells, primary screen, cytotoxicity control for CF NF-kB inhibitor project, cell-based, uHTS, fluorescence assay plates | KKLEB CF airway cells viability, ATPlite luminescence, overnight; hits give low values; cells stimulated with P. aeruginosa culture filtrate | actives 0.36% (n = 360,000) | activity change (cytotoxicity), % at 5 µM;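 active means corrected activity change at or below -50% at 5 µM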
# TRPM1 prom inh: inhibitors of MITF-dependent TRPM1 promoter reporter, primary screen, cell-based, SK-MEL-5, single point, luciferase; SK-MEL-5 TRPM1 promoter luciferase, 24 h; inhibition, % at 12.5 µM; actives 0.83% (n = 330,000); AID 488899, 2010;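 active means mean inhibition across replicates of 60% or more, whatever share of single replicates reaches that level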
# CHOP inh: inhibitors of CHOP promoter induction, primary screen, cell-based, unfolded protein response, luciferase reporter | AID 2732, 2010 | actives 3.8% (n = 220,000) | CHO-K1 CHOP-promoter luciferase, tunicamycin-induced, 15-18 h | inhibition, % at 10 µM;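 active means compounds that reduced the stress-induced luciferase reporter signal by more than about 70% of percent inhibition, limit read from the data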;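 further: 0% = tunicamycin plus vehicle and 100% = wells without tunicamycin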
# Peg3 promoter: Peg3 promoter-driven luciferase inhibitors, primary screen, cell-based, HeLa, luciferase luminescence | inhibition, % at 20 µM | actives 1.7% (n = 360,000) | HeLa PEG-Prom luciferase reporter, overnight;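 active means inhibition of at least 50% at 20 µM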
# CHOP inh conf: retest of CHOP induction inhibitors, confirmation, cell-based | AID 504437, 2011 | shares compounds with CHOP inh | actives 45% (n = 2,100) | inhibition, % at 10 µM | CHO-CHOP promoter luciferase reporter, tunicamycin-induced, luminescence;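 active means mean of three repeat readings of reporter signal inhibition above a set limit, cut at about 70% in these data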;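 further: 0% = tunicamycin plus vehicle and 100% = wells lacking tunicamycin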
# Active calls of the source: *; / = no result shown.
SMILES,HIF-2a block,CF NFkB inh,KKLEB tox,TRPM1 prom inh,CHOP inh,Peg3 promoter,CHOP inh conf
CCCCCOC(=O)Nc1ccc(S(=O)(=O)Nc2cccc([N+](=O)[O-])c2)cc1,0,22,-1,-3,109*,20,27
CC(C)NC(=O)c1ccccc1NC(=O)/C=C/c1cccc([N+](=O)[O-])c1,6,2,-2,-8,107*,5,111*
O=C(c1ccco1)N1CCN(c2c(-c3ccccc3)c3cc(Cl)ccc3[nH]c2=O)CC1,12,23,-5,19,97*,13,115*
CCN(CC(=O)Nc1ccccc1OC)Cc1csc(CC(=O)Nc2ccc(C)cc2)n1,3,-9,-3,11,/,19,/
COc1cc(NC(=O)COc2ccccc2[N+](=O)[O-])ccc1NC(=O)c1cccs1,-170,30,-9,74*,104*,57*,105*
O=C(Cc1ccc(Cl)c(Cl)c1)Nc1ccc2[nH]c(=O)[nH]c2c1,7,-23,22,9,98*,-1,6
CC(C)c1ccc(CC(C)C2C3=C(CCCC3=O)OC3=C2C(=O)CCC3)cc1 (stereo not given),12,12,-8,-3,104*,15,58
Cn1ncc2c(NCc3ccccc3)ncnc21,-2,2,4,0,14,5,/
Cc1cc(/C=N/n2cnnc2)c(C)n1-c1ccc(OCc2ccc(Cl)cc2Cl)cc1,81*,-2,-3,92*,108*,41,114*
CC(=O)Nc1cccc(-c2ccnc3c2CC(C(=O)NCc2ccc(F)c(F)c2)O3)c1 (stereo not given),10,7,-20,/,/,18,/
CNC(=O)NC(=O)C(C)OC(=O)c1oc2ccccc2c1CSc1ccc(Cl)cc1 (stereo not given),15,16,-12,-7,98*,18,99*
Nc1ccn([C@@H]2O[C@H](C(=O)N[C@H]3c4ccccc4C[C@H]3O)[C@@H](O)[C@H]2O)c(=O)n1,12,-3,8,/,/,-2,/
COc1cc(CNC2CCCCC2OC)cc(OC)c1OC (stereo not given),14,11,4,-2,-8,2,/
C=C(C)COc1ccc(-c2[nH]ncc2-c2ccccc2)c(O)c1,14,6,-2,9,102*,12,24
O=C(Nc1nc2ccccc2n1Cc1ccc(Cl)cc1)c1ccco1,-1,32,-28,18,103*,9,-53
Cc1cccc(C(=O)c2cnc3ccccc3c2-c2ccccc2)c1,25,22,2,3,102*,21,77*
O=C(N/N=C/C(Br)=C/c1ccccc1)c1cc(-c2ccco2)[nH]n1,-17,17,-11,14,103*,-12,8
Cc1nn(-c2ccc(C(F)(F)F)cn2)c(C)c1Oc1ccccc1O,7,-7,-6,-19,100*,-46,102*
Cc1ccc(C)c(C(=O)CN2C(=O)c3ccccc3S2(=O)=O)c1,-53,9,0,16,13,1,/
C=CCc1ccc(OCc2ccc(C(=O)Nc3ccc(NC(C)=O)cc3)o2)c(OC)c1,-54,-5,7,-31,/,-139,/
CC(C)c1nnc(NC(=O)c2c(O)c3cccc4c3n(c2=O)CCC4)s1,17,11,-7,16,104*,9,109*
COc1ccc(C(=O)C(=O)N2CCC(c3ccccc3)CC2)cn1,-16,/,/,/,/,/,/
CCCc1ccc(Oc2cn[nH]c2-c2ccc(O)cc2O)cc1,-6,5,6,18,108*,25,120*
Cc1cccc(CN(C)C[C@H]2OCc3cnnn3CCCC(=O)N([C@H](C)CO)C[C@@H]2C)c1,13,-4,-5,/,/,0,/
C[C@H](NC(=O)c1[nH]cnc1C(=O)Nc1ccc(CNC(=O)OC(C)(C)C)cc1)C(=O)OC(C)(C)C,23,-7,0,-4,98*,36,78*
SMILES,HIF-2a block,CF NFkB inh,KKLEB tox,TRPM1 prom inh,CHOP inh,Peg3 promoter,CHOP inh conf
O=C(OCc1ccccc1Cl)C1CC(=O)N(Cc2ccco2)C1 (stereo not given),16,-3,3,-16,/,13,/
CCc1ccc(-c2cc(C(=O)N3N=C(C(F)F)CC3(O)C(F)F)c3ccccc3n2)cc1 (stereo not given),-250,3,0,-27,110*,-80,113*
O=[N+]([O-])c1ccc(/C=N/N=C/c2ccc([N+](=O)[O-])o2)o1,23,83*,-47,87*,108*,105*,134*
CC(C)c1ccc(NC2CCCN(C(=O)c3cccs3)C2)cc1 (stereo not given),-45,8,6,1,/,-9,/
Cc1cccc(/C=C/C(=O)c2cc(Br)ccc(=O)c2O)c1,3,-22,-2,22,102*,-42,100*
N#CC1=C(N)C(C#N)(C#N)C(c2cccnc2)C2CC(c3ccccc3)CC=C12 (stereo not given),16,69*,-22,5,96*,12,33
COc1cc(OC)c(/C=C2/C(=O)Nc3ccccc32)c(OC)c1,/,/,/,/,13,/,/
Cc1cc(N2CCOCC2)nc2ccc(NC(=S)N3CCN(c4ccccc4)CC3)cc12,-10,4,-8,30,101*,-2,-13
Cc1cc(C)c2c(CC(=O)Nc3ccc(Cl)cn3)coc2c1,4,34,-13,-4,97*,1,12
COc1ccc(CN2CCN(C(=O)CC(C)C)CC2)cc1Br,16,-27,-2,11,/,10,/
OC(c1cc(F)cc(Cl)c1)c1ncc(-c2ccc(Cl)cc2)[nH]1 (stereo not given),9,-28,7,/,/,27,/
N=c1n(Cc2ccccc2)c2ccccc2n1CC(O)COc1ccc(Cl)cc1Cl (stereo not given),7,16,-28,98*,109*,104*,92*
NC(=O)c1nn(CC(=O)Nc2ccc3c(c2)OCO3)cc1[N+](=O)[O-],12,5,8,-10,-1,-2,/
COC(=O)c1cccc(NC(=O)NC23CC4CC(CC(C4)C2)C3)c1,-111,-10,2,-36,101*,-57,-42
O=C(Nc1ccc2c(c1)OCO2)C1Cc2c(-c3ccccc3Oc3ccccc3)ccnc2O1 (stereo not given),4,13,4,/,/,28,/
Cc1ccc(-n2c(=O)[nH]c3c(C(N)=O)nc(-c4ccc(C)o4)nc32)cc1,0,2,-4,-16,107*,7,121*
O=[N+]([O-])c1nccn1CC(O)CO (stereo not given),12,/,/,/,/,/,/

# Source: PubChem (several laboratories)
